Inconclusive results are not listed. A call without a number means that no potency is given here. Active and inactive are the calls of the source. The call rests on the fitted dose curve; in most records, active means well fitted inhibition curve with a large enough effect; inconclusive means small, poorly fitted or top-dose-only effect; inactive means no such curve, though single readings can be large or run the other way.

The experiment in a line: Primary qHTS for small molecule stabilizers of the endoplasmic reticulum resident proteome: Secreted ER Calcium Modulated Protein (SERCaMP) assay (AID 1508630). The conditions noted are these: SH-SY5Y GLuc-SERCaMP (Gaussia luciferase released on ER calcium loss) secretion, thapsigargin, luminescence; series mostly up to 38.4 µM. In a few lines:
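GLuc-SERCaMP-expressing SH-SY5Y cells, pretreated 16 h with compound, are challenged with thapsigargin to empty ER calcium stores; after 4 h, coelenterazine is added directly to the medium and luminescence is imaged.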
(qHTS replaces the single test concentration by a dilution series.)
`COC(=O)c1c(C)[nH]c(C)c1C(=O)c1ccccc1Cc1ccccc1`: the Potency entry is “inactive”.

As to `NCCSSCCN`, the Potency result was “inactive”.

As to `COc1cc2c(CCNC(C)=O)c[nH]c2cc1Cl`, the Potency result is “inactive”.

As for `Nc1nc(Nc2ccccc2)nc2c1ncn2[C@@H]1O[C@H](CO)[C@@H](O)[C@H]1O`, the Potency entry is “inactive”.

As for `CNC(=O)[C@H]1O[C@@H](n2cnc3c(NCc4ccc(N)cc4)ncnc32)[C@H](O)[C@@H]1O`, the Potency result was “inactive”.

In the case of `NCCCS(=O)(=O)O`, the Potency result was “inactive”.

Regarding `CNc1ncnc2c1ncn2[C@@H]1O[C@H](CO)[C@@H](O)[C@H]1O`, the Potency entry is “inactive”.

Turning to `CN(C)C(N)=NCCC[C@H](N)C(=O)O`, the Potency result is “inactive”.

On to `O=C(O)CC1CCCc2ccccc2C1O` (configuration not stated), for which the Potency entry is “inactive”.

Regarding `COc1ccc(NC(=O)/C=C/c2ccc(Cl)cc2)cc1`, the Potency result was “inactive”.

Consider `CN=c1nc(-c2ccccc2)n(-c2ccccc2)s1`, for which the Potency entry was “inactive”.

For the compound `Nc1ncnc2c1ncn2[C@@H]1O[C@H](COP(=O)(O)CP(=O)(O)OP(=O)(O)O)[C@@H](O)[C@H]1O`, the Potency entry was “inactive”.

In the case of `NC[C@H]1O[C@@H](n2cnc3c(N)ncnc32)[C@H](O)[C@@H]1O`, the Potency result was “inactive”.

Take `Clc1ccc(N2CCN(Cc3cc4ccccn4n3)CC2)cc1`: the Potency result is “inactive”.

Turning to `C[C@@H](CN1CCC(Cc2ccccc2)CC1)[C@@H](O)c1ccc(O)cc1`, the Potency entry was “inactive”.

On to `S=C(S)OC1CC2CC1C1CCCC21` (configuration not stated), for which the Potency result was “inactive”.

As for `Clc1ccc(N2CCN(Cc3c[nH]c4ncccc34)CC2)cc1`, the Potency entry was “inactive”.

As for `CSc1nc(N)c2ncn([C@@H]3O[C@H](COP(=O)(O)OP(=O)(O)OP(=O)(O)O)[C@@H](O)[C@H]3O)c2n1`, the Potency entry is “inactive”.

With `O=C1/C(=C/c2ccsc2)CC/C1=C\c1cccs1`, the Potency result is “inactive”.

For the compound `COc1cccc(OC)c1OCCNCC1COc2ccccc2O1` (configuration not stated), the Potency result is “inactive”.

As to `OC[C@H]1O[C@@H](n2cnc3c(NC4CCCC4)ncnc32)[C@H](O)[C@@H]1O`, the Potency result was “inactive”.

On to `Nc1nc(Cl)nc2c1ncn2[C@@H]1O[C@H](CO)[C@@H](O)[C@H]1O`, for which the Potency result is “inactive”.

Take `CCCCCCCCCCCCCCCC(=O)OC(CC(=O)O)C[N+](C)(C)C` (configuration not stated): the Potency entry is “inactive”.

Turning to `CCCCCCCCc1ccc(-c2ccc(C(=O)O)cc2)cc1`, the Potency result was “inactive”.

Take `CC[C@@H](C)[C@H]1O[C@]2(CC[C@H]1C)C[C@@H]1C[C@@H](CC=C(C)[C@@H](O[C@H]3C[C@H](OC)[C@@H](O[C@H]4C[C@H](OC)[C@@H](O)[C@H](C)O4)[C@H](C)O3)[C@@H](C)C=CC=C3CO[C@@H]4[C@H](O)C(C)=C[C@@H](C(=O)O1)[C@]34O)O2`: the Potency result is “inactive”.

As to `COc1ccccc1CNCCCCCCNCCCCCCCCNCCCCCCNCc1ccccc1OC`, the Potency result was “inactive”.

`O=[N+]([O-])c1ccc(CSc2ncnc3c2ncn3[C@@H]2O[C@H](CO)[C@@H](O)[C@H]2O)cc1`: the Potency result was “inactive”.

Turning to `O=C(O)c1cc([N+](=O)[O-])ccc1NCCCc1ccccc1`, the Potency result is “inactive”.

As for `Oc1ccc(C2CNCc3sccc32)cc1O` (configuration not stated), the Potency entry is “inactive”.

Take `O=C(O)c1cc(=O)c2c(Cl)cc(Cl)cc2[nH]1`: the Potency entry is “inactive”.

With `CC(C)(C=O)Cc1cc(C(C)(C)C)c(O)c(C(C)(C)C)c1`, the Potency entry was “inactive”.

In the case of `OCC1O[C@H](O)C(Cl)C(O)C1O` (some centres not stated), the Potency result is “inactive”.

For the compound `Cc1cc(NC2CCCCC2)nc(-n2nc(C)cc2C)n1`, the Potency entry was “inactive”.

Regarding `CN(C)c1ccc(/C=C2\C(=O)Nc3ccccc32)cc1`, the Potency entry was “inactive”.

Turning to `CN1CCc2cccc3c2C1Cc1ccc(O)c(O)c1-3` (configuration not stated), the Potency entry was “inactive”.

With `C[N+](C)(C)CCOP(=O)(O)OP(=O)([O-])OC[C@H]1O[C@@H](n2ccc(N)nc2=O)[C@H](O)[C@@H]1O`, the Potency entry is “inactive”.

Consider `COc1cc(C(O)CO)ccc1OS(=O)(=O)O` (configuration not stated), for which the Potency entry was “inactive”.

For the origin of these results see PubChem BioAssay (NCATS).
